Out of some 310,000 compounds screened, about 2,200 (0.71%) showed an effect of 50% or more. Effects have a minus sign here. This is one part of a sample in which strong results are shown more often than they occur.

Sequence of human ether-à-go-go-related gene (hERG) potassium channel (Q12809 whole entry, looked up): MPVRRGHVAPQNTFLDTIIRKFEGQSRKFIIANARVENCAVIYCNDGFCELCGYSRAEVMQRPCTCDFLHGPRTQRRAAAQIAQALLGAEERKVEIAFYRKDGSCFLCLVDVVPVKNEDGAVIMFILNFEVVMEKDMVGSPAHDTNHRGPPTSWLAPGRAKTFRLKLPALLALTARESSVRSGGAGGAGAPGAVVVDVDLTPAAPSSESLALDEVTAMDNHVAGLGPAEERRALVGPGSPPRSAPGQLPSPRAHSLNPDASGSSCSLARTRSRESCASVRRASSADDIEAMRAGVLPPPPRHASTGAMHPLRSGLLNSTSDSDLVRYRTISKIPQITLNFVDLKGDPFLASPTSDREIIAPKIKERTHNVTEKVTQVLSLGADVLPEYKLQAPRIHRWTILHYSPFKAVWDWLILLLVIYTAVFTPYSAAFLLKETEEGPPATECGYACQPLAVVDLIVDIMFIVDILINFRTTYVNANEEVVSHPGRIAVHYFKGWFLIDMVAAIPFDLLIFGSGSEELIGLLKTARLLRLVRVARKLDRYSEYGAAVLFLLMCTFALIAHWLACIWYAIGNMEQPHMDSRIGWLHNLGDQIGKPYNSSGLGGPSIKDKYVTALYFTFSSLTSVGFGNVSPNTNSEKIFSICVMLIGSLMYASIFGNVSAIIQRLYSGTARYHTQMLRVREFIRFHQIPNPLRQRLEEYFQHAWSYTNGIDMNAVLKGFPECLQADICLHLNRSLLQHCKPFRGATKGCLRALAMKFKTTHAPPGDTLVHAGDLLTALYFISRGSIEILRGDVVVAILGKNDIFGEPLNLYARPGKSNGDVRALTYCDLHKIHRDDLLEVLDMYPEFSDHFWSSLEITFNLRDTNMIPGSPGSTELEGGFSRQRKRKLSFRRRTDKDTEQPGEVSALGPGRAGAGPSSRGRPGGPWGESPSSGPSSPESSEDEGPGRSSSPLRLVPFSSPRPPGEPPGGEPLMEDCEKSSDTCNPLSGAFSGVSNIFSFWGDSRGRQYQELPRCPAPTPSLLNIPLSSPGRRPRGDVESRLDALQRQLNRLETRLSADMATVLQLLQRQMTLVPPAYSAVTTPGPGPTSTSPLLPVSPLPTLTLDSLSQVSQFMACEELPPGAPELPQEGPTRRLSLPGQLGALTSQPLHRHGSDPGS

The experiment addresses human ether-à-go-go-related gene (hERG) potassium channel (human, UniProt Q12809). As to the kind of experiment: primary screen, population patch clamp on CHO cells stably expressing hERG; higher = less effect of the substance.
Consider `O=C(c1ccc(F)cc1)C1CCN(Cc2ccc(F)cc2)CC1`, for which the “hERG current change (%, negative = inhibition) at 1uM” value stood at 2.51%.

`Cc1cc(=O)n(C)c(=O)n1CCCCOc1ccc([N+](=O)[O-])cc1`: the “hERG current change (%, negative = inhibition) at 1uM” value was -66.8%.

Consider `COc1ccc(/C=C2\Oc3cc(OC(=O)N4CCOCC4)ccc3C2=O)cc1`, for which the “hERG current change (%, negative = inhibition) at 1uM” value was found to be 3.7%.

Regarding `Cc1cc2c(NC3CCCCC3)ncnc2s1.Cl`, the “hERG current change (%, negative = inhibition) at 1uM” value is 12%.

`CCOC(=O)c1c(CSC(=N)N)n(-c2ccccc2)c2cc(Br)c(OC(C)=O)cc12`: the “hERG current change (%, negative = inhibition) at 1uM” value is recorded as -57.4%.

As to `O=C(N/N=C(\CC(=O)c1cccs1)C(F)(F)F)c1cccnc1`, the “hERG current change (%, negative = inhibition) at 1uM” value amounted to 12.7%.

Consider `Cc1ccc(S(=O)(=O)N2CCN(CC(=O)NC3CCCc4ccccc43)CC2)cc1C.O=C(O)C(=O)O` (centres unmarked), for which the “hERG current change (%, negative = inhibition) at 1uM” value is 1.77%.

As to `CCCn1cc(CN2CCC(Cc3cccc(F)c3)(C(=O)OCC)CC2)c(C)n1`, the “hERG current change (%, negative = inhibition) at 1uM” value was -60.3%.

Regarding `COC(=O)c1ccc(CN2CCC(Oc3ccc(C(=O)N4CCCCC4)cc3)CC2)cc1`, the “hERG current change (%, negative = inhibition) at 1uM” value is given as -11.3%.

As to `Cc1cc(N2CCN(Cc3nc(-c4ccc(F)cc4)oc3C)CC2)cc(C)n1`, the “hERG current change (%, negative = inhibition) at 1uM” value is listed as -27.2%.

As to `C/C(=N\NC(=O)C(O)(c1ccccc1)c1ccccc1)c1ccc(NC(=O)CCCC(=O)O)cc1`, the “hERG current change (%, negative = inhibition) at 1uM” value was found to be 11.3%.

Take `COc1ccc(OC)c(CN2CCC(N3CCC(C(=O)NC4CC4)CC3)CC2)c1`: the “hERG current change (%, negative = inhibition) at 1uM” value is 4.7%.

Turning to `CCN(CC)CCCN1C(=O)CSC1c1ccc2c(c1)OCO2.Cl` (centres unmarked), the “hERG current change (%, negative = inhibition) at 1uM” value is -15.9%.

As for `CCN1CCCC1CNC(=O)c1cc2cc(OC)c(OC)cc2[nH]1` (centres unmarked), the “hERG current change (%, negative = inhibition) at 1uM” value is 16.2%.

On to `Cn1c(CCN2CCCC2)nc2cc(NS(=O)(=O)c3ccccc3)ccc21`, for which the “hERG current change (%, negative = inhibition) at 1uM” value is on record as 6.41%.

Turning to `CCC(C)(C)NC(=O)CN(C(=O)c1snc(C(N)=O)c1N)c1ccc2c(c1)OCO2`, the “hERG current change (%, negative = inhibition) at 1uM” value was found to be 3.43%.

As for `COc1ccc([N+](=O)[O-])c(OC)c1C(=O)NC(=O)Nc1c(F)c(F)c(F)c(F)c1F`, the “hERG current change (%, negative = inhibition) at 1uM” value is 4.71%.

Consider `Cc1nn(CC(=O)Nc2cccnc2)c(=O)c2ccccc12`, for which the “hERG current change (%, negative = inhibition) at 1uM” value is -9.14%.

Regarding `COc1cccc(-c2nc(CS(=O)(=O)CC(=O)NCCCN3CCOCC3)c(C)o2)c1`, the “hERG current change (%, negative = inhibition) at 1uM” value is 10.9%.

As for `O=C(NC1CCCCCC1)c1cc(=O)[nH]c2ccc(S(=O)(=O)N3CCOCC3)cc12`, the “hERG current change (%, negative = inhibition) at 1uM” value is 1.03%.

For the compound `CCCc1[nH]n(-c2nc3ccccc3s2)c(=O)c1C=NCCCOC`, the “hERG current change (%, negative = inhibition) at 1uM” value came to -9.11%.

Consider `Cc1cc(NC(=O)c2ccc(Cl)cc2)n(-c2ccccc2)n1`, for which the “hERG current change (%, negative = inhibition) at 1uM” value is given as 13.6%.

Consider `O=C(CN1CCN(c2ccccc2)CC1)Nc1ccc(OCc2ccccc2)cc1`, for which the “hERG current change (%, negative = inhibition) at 1uM” value is 13.4%.

Take `O=C(Nc1cccc(Cl)c1N1CCCC1)c1ccc(Br)o1`: the “hERG current change (%, negative = inhibition) at 1uM” value is -5.81%.

Consider `Cc1ccc(NC(=O)CN2C(=O)NC(C)(c3ccc(Cl)cc3)C2=O)cc1` (centres unmarked), for which the “hERG current change (%, negative = inhibition) at 1uM” value was 14.4%.

With `CCOC(=O)C1CCN(S(=O)(=O)c2ccc3oc(=O)ccc3c2)CC1`, the “hERG current change (%, negative = inhibition) at 1uM” value was -78.2%.

In the case of `CCc1ccccc1NC(=O)CCNS(=O)(=O)c1cc(Br)cnc1N`, the “hERG current change (%, negative = inhibition) at 1uM” value is on record as 0.979%.

For the compound `O=C(CSc1nc2ccccc2c(=O)n1CC1CCCO1)NCc1ccc2c(c1)OCO2` (centres unmarked), the “hERG current change (%, negative = inhibition) at 1uM” value is recorded as 9.71%.

Regarding `COc1cccc(CNC(=O)CCC2CCCN(C/C=C/c3ccccc3OC)C2)c1` (centres unmarked), the “hERG current change (%, negative = inhibition) at 1uM” value is given as -34.5%.

Regarding `Cc1ccc(OCC(=O)NC2CCS(=O)(=O)C2)cc1` (centres unmarked), the “hERG current change (%, negative = inhibition) at 1uM” value is 4.41%.

Take `CCOC(=O)C1CCCN(Cc2ccc(OC)cc2OC)C1` (centres unmarked): the “hERG current change (%, negative = inhibition) at 1uM” value is -13.6%.

For the compound `O=C(NCCCc1ccccc1)C1CCC(=O)N(Cc2ccc(Cl)cc2)C1` (centres unmarked), the “hERG current change (%, negative = inhibition) at 1uM” value is -6.98%.

For the compound `Cc1ccc([N+](=O)[O-])cc1N/C=C1\CCCCC1=O`, the “hERG current change (%, negative = inhibition) at 1uM” value is given as 16.5%.

In the case of `O=C(NCc1ccco1)c1cnc2ccccn2c1=O`, the “hERG current change (%, negative = inhibition) at 1uM” value is given as 5.25%.

Turning to `CCn1c(SCC(=O)Nc2nc(C)c(C)s2)nnc1-c1ccco1`, the “hERG current change (%, negative = inhibition) at 1uM” value is recorded as -11.2%.

As to `CCCn1c2ccccc2c2cnn(CC(=O)NCCN(CC)CC)c(=O)c21`, the “hERG current change (%, negative = inhibition) at 1uM” value is listed as -67%.

With `COC(=O)c1ccc(CN2CCCC(C(=O)c3ccccc3OC)C2)cc1` (centres unmarked), the “hERG current change (%, negative = inhibition) at 1uM” value is reported as -6.6%.

Consider `COc1cc(C(=O)N2CCN(C3CCCCC3)CC2)cc(OC)c1OC.O=C(O)C(=O)O`, for which the “hERG current change (%, negative = inhibition) at 1uM” value was 14.5%.

Turning to `CCOc1ccc(NC(=O)CN2CCN(CC(=O)c3ccc(OC)c(OC)c3)CC2)cc1`, the “hERG current change (%, negative = inhibition) at 1uM” value is listed as -56.3%.

In the case of `FC(F)(F)c1ccccc1NC(=S)N1CCN(c2ncccn2)CC1`, the “hERG current change (%, negative = inhibition) at 1uM” value is on record as 11.5%.

In the case of `COc1ccccc1C(=O)Nc1ccnn1C1CCN(Cc2cnn(C)c2C)CC1`, the “hERG current change (%, negative = inhibition) at 1uM” value came to -28.8%.

Consider `CCN(CCCC(=O)c1ccc(F)cc1)CCc1ccccc1.Cl`, for which the “hERG current change (%, negative = inhibition) at 1uM” value is listed as -86.5%.

Regarding `Oc1c(C=Nc2ccccc2)sc2ccccc12`, the “hERG current change (%, negative = inhibition) at 1uM” value amounted to 12.4%.

On to `CCOc1ccc(CN(C)CC(O)COC(c2ccc(OC)cc2)c2ccc(OC)cc2)cc1` (centres unmarked), for which the “hERG current change (%, negative = inhibition) at 1uM” value is -81.9%.

The record behind these values is paper PMC4336329 (PLoS ONE, 2015).
